These results are taken from the supplement of paper PMC7156485.

A number with no mark means an inactive call.
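Also: TDF is a line of transformed human dermal fibroblasts of mesenchymal origin.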

The assay deals with HCC1569. Description: H1.0 immunofluorescence intensity relative to DMSO (% of DMSO); higher = stronger H1.0 induction, active = 140 or more. To be noted: concentration: 10 µM; 24 h. The essentials:
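Cell number or H1.0 nuclear intensity appears as percent of the plate control, based on the median of replicates. Measurements came from HCC1569 and TDF cells exposed in triplicate to compounds at 10 µM for 24 h at 37 °C, then imaged in six fields per well at ×10. Positional effects were smoothed out of HCC1569 values.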
For `CSC(=S)NCc1c[nH]c2ccccc12` [Brassinin], the H1.0 immunofluorescence intensity was 99.7. As for `CS(=N)(=O)CCC(N)C(=O)O` [L-Methionine sulfoximine], the H1.0 immunofluorescence intensity is 98.4. Next, `CC(C)CC(NP(=O)([O-])OC1OC(C)C(O)C(O)C1O)C(=O)NC(Cc1c[nH]c2ccccc12)C(=O)[O-].[Na+].[Na+]` (configuration not stated) [Phosphoramidon disodium]: 102; `O=[N+]([O-])c1cc(O)c(O)c([N+](=O)[O-])c1` [3,5-Dinitrocatechol]: 97.9. `CC(C)NCC(O)c1ccc(N)c(C#N)c1` (configuration not stated) [Cimaterol]: the H1.0 immunofluorescence intensity is 102. The result for `NC(Cn1oc(=O)[nH]c1=O)C(=O)O` (configuration not stated) [Quisqualic acid] reads 92.7; that for `NC(CCP(=O)(O)O)C(=O)O` (racemic), 91.1. Turning to `CCCCCCCCCCCCCCCCOCC(O)COP(=O)([O-])OCC[N+](C)(C)C` (configuration not stated), the H1.0 immunofluorescence intensity is 104.

Regarding `CCC1CN2CCc3cc(OC)c(OC)cc3C2CC1CC1NCCc2cc(OC)c(OC)cc21.Cl.Cl` (configuration not stated), the H1.0 immunofluorescence intensity was 100. For the molecule `COC(=O)c1cc2c(cn1)[nH]c1ccccc12` [Methyl beta-carboline-3-carboxylate], the H1.0 immunofluorescence intensity was 95.3. With `CC1OC(OC2CC(O)C3(CO)C4C(O)CC5(C)C(C6=CC(=O)OC6)CCC5(O)C4CCC3(O)C2)C(O)C(O)C1O` (configuration not stated) [Ouabain], the H1.0 immunofluorescence intensity is 126. Regarding `CCCCCC=CCC=CCC=CCCCCCCC(=O)NCCO` [Anandamide (20:3,n-6)], the H1.0 immunofluorescence intensity is 103. The result for `COc1cc(=O)oc(C=CC=CC=CC(C)=CC2(C)OC(C)C(C)(O)C2O)c1C` (configuration not stated) [Citreoviridin] reads 77.4; that for `COc1ccc2c(c[n+](C)c3c4cc5c(cc4ccc23)OCO5)c1OC.[Cl-]` [Chelerythrine Chloride], 123; that for `CC1(O)CC23CC(O)C4(O)C(CC(O)C4(C)C)C(C)(O)C2CCC1C3O` (configuration not stated) [Grayanotoxin III], 88.2. The result for `CC(C(O)CCC(C)(C)O)C1CCC2(O)C3=CC(=O)C4CC(O)C(O)CC4(C)C3CCC12C` (configuration not stated) [Ecdysone] reads 88.8; that for `CC12NC(Cc3ccccc31)c1ccccc12.O=C(O)C=CC(=O)O` (single isomer, unassigned; (+)) [(+)-MK-801 hydrogen maleate], 89.3; that for `Cl.Oc1ccc2c3c1OC1C(O)CCC4(O)C(C2)N(CC2CCC2)CCC314` (configuration not stated) [Nalbuphine hydrochloride], 88.2.

Take `CC(=O)OC1C2C(OC(=O)Cc3ccccc3)C(C)CC2(OC(C)=O)C(=O)C(C)=CC2C(CCC13CO3)C2(C)C` (configuration not stated) [Euphorbiasteroid]: the H1.0 immunofluorescence intensity is 91.5. The result for `Cl.NCCc1ccc(O)cc1` [4-Hydroxyphenethylamine hydrochloride] reads 100. With `CC(N)c1cccc(Cl)c1Cl.Cl` (racemic), the H1.0 immunofluorescence intensity is 101. The result for `COc1cc2c(c(OC)c1OC)-c1ccc(OC)c(=O)cc1C(NC(C)=O)CC2` (configuration not stated) [Colchicine] reads 132; that for `C=C1C(C)C2C(Cc3ccccc3)NC(=O)C23C(OC(C)=O)C=CC(C)(O)C(=O)C(C)CC=CC3C1O` (configuration not stated) [Cytochalasin D], 204 (active); that for `CC1=CC(=O)c2c(O)cccc2C1=O` [Plumbagin], 326 (active). Next, `CC=C(C)C(=O)OC1CCC2(C)C3CCC4C5(O)CC(O)C6(O)C(CN7CC(C)CCC7C6(C)O)C5(O)CC42OC13O` (configuration not stated) [Cevadine]: 93.

With `COc1cccc(C2(O)CCCCC2CN(C)C)c1` (configuration not stated) [Tramadol], the H1.0 immunofluorescence intensity was 109. In the case of `CCCN1CCOC2c3cc(O)ccc3OCC21.Cl` (stereo not drawn) [S(+)-PD 128,907 hydrochloride], the H1.0 immunofluorescence intensity was 100. For the molecule `CC1=C(C)C(=O)C(CCC(C)(O)CCCC(C)CCCC(C)CCCC(C)C)=C(C)C1=O` (racemic), the H1.0 immunofluorescence intensity is 101. The result for `CN1CC(CO)C=C2c3cccc4[nH]cc(c34)CC21` (configuration not stated) [Lysergol] reads 87.6; that for `O=C1NC(=O)c2c1c1c3ccccc3[nH]c1c1[nH]c3ccccc3c21`, 127; that for `CCN1CC2(C)CCC(O)C34C5CC6C(OC)CC(O)(C(CC23)C14)C5C6O` (configuration not stated) [Karakoline], 99.8. For the molecule `Cc1cc(C(=O)CN2CCCC2)c(C)n1-c1ccc(F)cc1`, the H1.0 immunofluorescence intensity is 94.1.
